Data from PubChem BioAssay (NCATS).
Results filed as inconclusive are left out. Active and inactive are the calls of the source. Unless noted, the call rests on the fitted dose curve; in most records, active means well fitted curve in the direction sought with a large enough effect; inconclusive means small, poorly fitted or top-dose-only effect, or another doubt; inactive means no such curve, though single readings can be large; an effect the other way counts as inactive or inconclusive.

Experiments:
[1] = molecular target: Nucleoprotein (Lymphocytic choriomeningitis virus (strain Armstrong)) (UniProt P09992); assay: qHTS for Inhibitors of the Functional Ribonucleoprotein Complex (vRNP) of Lymphocytic Choriomeningitis Arenaviruses (LCMV): LCMV Primary Screen - GLuc reporter signal (AID 1347086; calls by dose curve; further: series mostly up to about 57 µM; on the % scale 0 is the no-effect control and ±100 the full control effect; nearly all actives have a fitted effect of over 70% in size)
Furin (Homo sapiens) = Furin (Homo sapiens) (UniProt P09958); assay: Furin counterscreen qHTS for Zika virus inhibitors (AID 1347149); further: nearly all actives have a fitted effect of over 70% in size; further: potency means the concentration at half of the fitted maximal effect
In short: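 Counterscreen measures cleavage of 2 microM BOC-RVRR-AMC, below its ~15 microM Km, by 5 nM full-length human furin at pH 7.0 after a 15-min compound preincubation. Inhibition derives from the 15-min fluorescence increase at 37C.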

[2] = test system: Zika virus NS2B-NS3 protease (linked construct); assay: Confirmatory screen NINDS AMC qHTS for Zika virus inhibitors (AID 1347152); further: potency means the concentration at half of the fitted maximal effect; nearly all actives have a fitted effect of over 70% in size
In short: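 In this dose-response qHTS, AMC release from 10 microM Bz-Nle-KRR-AMC by 1 nM linked protease is measured over 15 minutes (about 20% conversion) at pH 8.0. Percent inhibition is fitted to a 4-parameter Hill curve.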

[3] = test system: Zika virus NS2B-NS3 protease (unlinked complex); assay: Confirmatory screen GU AMC qHTS for Zika virus inhibitors (AID 1347153);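 further: enzyme at 25 nM with substrate at 10 µM below its Km of 18.3 µM; potency means the concentration at half of the fitted maximal effect; nearly all actives have a fitted effect of over 70% in size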
In short: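 Unlinked NS2B-NS3 complex (25 nM) in 10 mM Tris-HCl pH 8.0, 0.01% Tween 20 preincubated 15 min with compound, then 10 microM Bz-Nle-KRR-AMC (Km 18.3 µM). Fluorescence change over 15 min, normalized, Hill-fitted.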

[4] = Confirmatory screen NINDS Rhodamine qHTS for Zika virus inhibitors (AID 1347161); further: potency means the concentration at half of the fitted maximal effect; nearly all actives have a fitted effect of over 60% in size
In short: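 Enzyme (25 nM, linked NS2B-NS3) was preincubated 15 min with compound in 10 mM Tris-HCl pH 8.0, 0.01% Tween 20. Rhodamine110 substrate (1.5 microM) was then added and fluorescence read at start and after 15 min.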

[5] = test system: Zika virus NS2B-NS3 protease (linked construct); assay: 384 well plate NINDS Rhodamine confirmatory qHTS for Zika virus inhibitors (AID 1347164); further: potency means the concentration at half of the fitted maximal effect; nearly all actives have a fitted effect of over 65% in size
In short: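 Compounds are incubated about 15 minutes with linked protease (5, 30 or 60 nM final). Rhodamine 110-tagged Ac-LKRR substrate (10 microM final) is added and fluorescence measured after 25 minutes.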

[6] = HepG2 cells viability qHTS for Zika virus inhibitors (AID 1347168); further: potency means the concentration at half of the fitted maximal effect
In short: (§1)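 qHTS titration; 24-48 h compound exposure, 37 degrees C/5% CO2; DMEM, 4% FBS; CellTiter Glo ATP luminescence.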

[7] = Primary qHTS for small molecule stabilizers of the endoplasmic reticulum resident proteome: Secreted ER Calcium Modulated Protein (SERCaMP) assay (AID 1508630); further: on the % scale 0 is the no-effect control and ±100 the full control effect
In short: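 The SH-SY5Y reporter protocol was run at 3 concentrations up to 38.3 uM (primary) or 11 concentrations (follow-up): 16 h compound, 100 nM thapsigargin for 4 h, then extracellular luciferase luminescence.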

[8] = molecular target: Estrogen receptor (Homo sapiens) (UniProt P03372); assay: qHTS assay for small molecule antagonists of estrogen receptor alpha signaling (AID 588513; active means well fitted curve in the direction sought with a large enough effect in the signal ratio, with a control signal flat, not every such curve was filed as active; the % refers to the signal ratio; further: on the % scale 0 is the no-effect control and ±100 the full control effect)
In short: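 Cells were plated at 5000/well and incubated 4 h at 37 C. Compounds were added as 1:2 dilution series, duplicates. 17-beta-estradiol (0.5nM final) was added for 18 h before CCF4 detection.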

[9] = molecular target: Estrogen receptor (Homo sapiens) (UniProt P03372); assay: qHTS assay for small molecule agonists of estrogen receptor alpha signaling (AID 588514; calls by dose curve)
In short: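 Fluorescence from CCF4 cleavage reports ER-alpha-driven beta-lactamase expression in HEK 293 cells treated 18 hrs at 37 C. Data normalized to 17-beta-estradiol (20 nM) and DMSO, fitted to Hill equation.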

[10] = molecular target: Peroxisome proliferator-activated receptor gamma (Homo sapiens) (UniProt P37231); assay: qHTS assay for small molecule agonists of peroxisome proliferator-activated receptor gamma signaling (AID 588536; active means well fitted curve in the direction sought with a large enough effect in the signal ratio, with a control signal flat, not every such curve was filed as active; the % refers to the signal ratio;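 further: 0% = DMSO basal wells and 100% = rosiglitazone at 2 µM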)
In short: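 Cells were plated and held 6–6.5 h at 37 C, then compounds were added as a titration series. After a further 16 h, CCF4 dye was loaded for 2 h at room temperature and emission at 460/530 nm recorded.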

[11] = molecular target: Peroxisome proliferator-activated receptor gamma (Homo sapiens) (UniProt P37231); assay: qHTS assay for small molecule antagonists of peroxisome proliferator-activated receptor gamma signaling (AID 588537; active means well fitted inhibition curve with a large enough effect in the signal ratio, with a control signal flat, not every such curve was filed as active; the % refers to the signal ratio;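 further: reporter cells co-stimulated with 50 nM rosiglitazone agonist during compound treatment; % of control where 0% means no effect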)
In short: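 Read-out: CCF4 fluorescence (ex 405, em 460/530 nm) after 2 h at RT. Cells were HEK293 carrying a UAS-bla reporter and treated 16 h at 37 C with compound plus rosiglitazone (50 nM final). Normalized to rosiglitazone and DMSO.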

[12] = molecular target: Vitamin D3 receptor (Homo sapiens) (UniProt P11473); assay: qHTS assay for small molecule antagonists of vitamin D receptor signaling (AID 588541; calls by dose curve;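 further: receptor activated by calcitriol during compound treatment; series mostly up to about 77 µM; on the % scale 0 is the no-effect control and ±100 the full control effect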)
In short: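 VDR-UAS-bla HEK293T cells in 2% charcoal-stripped FBS were stimulated with 1-alpha,25-dihydroxyvitamin D3 (3 nM final) plus compound for 16 h at 37 C. The beta-lactamase CCF4 readout was normalized to 50 nM agonist and DMSO, and Hill fits gave IC50.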

[13] = molecular target: Vitamin D3 receptor (Homo sapiens) (UniProt P11473); assay: qHTS assay for small molecule agonists of vitamin D receptor signaling (AID 588543; calls by dose curve;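 further: 0% = DMSO basal and 100% = reference agonist control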)
In short: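 qHTS in agonist mode: compound titrations stimulate a VDR-driven β-lactamase reporter in HEK293T cells over 16 h at 37 °C. Response normalized to 50 nM 1α,25-dihydroxyvitamin D3 = 100%, DMSO = 0%; Hill fitting gives EC50 and maximal response.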

[14] = qHTS assay for small molecule agonists of retinoid X receptor alpha signaling (AID 588544; calls by dose curve;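 on activation: 0% = DMSO basal wells and 100% = reference agonist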); settings: HEK293T RXRa-UAS-bla, beta-lactamase reporter, 18 h; 530 nm emission
[15] = molecular target: Retinoic acid receptor RXR-alpha (Homo sapiens) (UniProt P19793); assay: as above
[16] = molecular target: Thyroid hormone receptor beta (Homo sapiens) (UniProt P10828); assay: qHTS assay for small molecule agonists of thyroid hormone receptor beta signaling (AID 588545; calls by dose curve)
In short: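 Agonist-mode beta-lactamase reporter assay, HEK 293 cells, 2% charcoal/dextran FBS; cells plated 4 hrs, compound 18 hrs at 37 C, CCF4 2 hrs RT. Normalized to 10 nM T3 (100%) and DMSO (0%); Hill fit gives EC50, efficacy.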

[17] = qHTS assay for small molecule antagonists of retinoid X receptor alpha signaling (AID 588546; active means well fitted inhibition curve with a large enough effect in the signal ratio, with a control signal flat, not every such curve was filed as active; the % refers to the signal ratio;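 further: cells stimulated with 9-cis-retinoic acid as agonist; on the % scale 0 is the no-effect control and ±100 the full control effect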); settings: HEK293T RXRa-UAS-bla, beta-lactamase ratio, antagonist mode; measured here: W530 green channel, cytotoxicity proxy
In short: (§2)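 Beta-lactamase reporter inhibition, read as CCF4 fluorescence ratio (ex 405, em 460/530 nm) after 2 h at RT. HEK293T UAS-bla cells, 2500/well, were stimulated with 9-cis-RA at 500 or 100 nM final alongside test compound for 18 h at 37 C.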

[18] = molecular target: Retinoic acid receptor RXR-alpha (Homo sapiens) (UniProt P19793); assay: as above; settings: HEK293T RXRa-UAS-bla, beta-lactamase ratio, antagonist mode
In short: as §2

[19] = qHTS assay for small molecule agonists of the antioxidant response element (ARE) signaling pathway (AID 651741; active means well fitted activation curve with a large enough effect in the signal ratio; the % refers to the signal ratio; further: % of control where 0% means no effect)
In short: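 HepG2 ARE-bla reporter cells, 2,000/well; 5 h settle at 37 C/5% CO2; compound pin transfer (23 nL, DMSO); 16 h at 37 C; LiveBLAzer B/G FRET substrate, 2 h RT; fluorescence intensity read.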

[20] = qHTS assay for small molecule activators of the p53 signaling pathway (AID 651743; active means well fitted activation curve with a large enough effect in the signal ratio, not every such curve was filed as active; the % refers to the signal ratio; further: series mostly up to about 92 µM; % of control where 0% means no effect); settings: HCT-116 p53RE-bla, beta-lactamase FRET ratio, 16 h; activation: stronger effect = higher value
In short: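 Reporter: beta-lactamase driven by p53 response elements, stably integrated in HCT-116 cells. Cells seeded at 4,000/well, 5 h preincubation, compound (DMSO) 16 h at 37 C; B/G FRET substrate 2 h RT; fluorescence intensity read.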

[21] = qHTS assay for small molecule activators of the nuclear factor-kappa B (NF-kB) signaling pathway (AID 651749; active means well fitted activation curve with a large enough effect in the signal ratio; the % refers to the signal ratio; further: series mostly up to about 77 µM; % of control where 0% means no effect); settings: NF-kB-bla ME-180 cells, beta-lactamase FRET ratio, 16 h; activation: stronger effect = higher value
In short: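 NF-kB-bla ME-180 cells, 2,000/well; 23 nL compound or DMSO pinned; 16 hr, 37C/5% CO2; beta-lactamase FRET read-out.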

[22] = qHTS assay for environmental chemicals that activate the Aryl hydrocarbon Receptor (AhR) signaling pathway (AID 651777); settings: 1A2-DRE human hepatoma cells, luciferase, 24 h; activation: stronger effect = higher value; further: % of control where 0% means no effect; nearly all actives have a fitted effect of over 15% in size
In short: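 Concentration–response screening used 1,200 1A2-DRE cells per well, 24 hr compound exposure (37 C, 5% CO2), and One-Glo luminescence as the AhR-driven CYP1A2 reporter signal.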

[23] = molecular target: Peroxisome proliferator-activated receptor alpha (Homo sapiens) (UniProt Q07869); assay: qHTS assay for small molecule agonists of the peroxisome proliferator-activated receptor alpha (PPARalpha) signaling pathway (AID 651778); settings: PathHunter PPARalpha complementation, chemiluminescence, 6 h; stronger effect = higher value; further: % of control where 0% means no effect
In short: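 Enzyme-fragment complementation assay in which ligand-bound PPARalpha translocates and forms an active enzyme that generates chemiluminescence. Cells were plated overnight, exposed to compound for 6 hr at 37 C, and then given detection reagent for 60 min at room temperature.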

[24] = qHTS assay for small molecule agonists of the antioxidant response element (ARE) signaling pathway measured by Nrf2-dependant transcriptional activity - cell viability counter screen (AID 720653; active means well fitted curve in the direction sought with a large enough effect in the repeat runs; an effect the other way counts as inactive or inconclusive; further: on the % scale 0 is the no-effect control and ±100 the full control effect); settings: ARE-bla HepG2 viability, CellTiter-Glo ATP luminescence, 16 h; max response: stronger effect = lower value
In short: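 ARE-bla HepG2 cells treated with compounds for 16 h at 37C; this counter screen measures viability as intracellular ATP by CellTiter-Glo luminescence after 30 min at room temperature.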

[25] = qHTS assay for cell viability of HEK293 cells (AID 743288); settings: ATP luminescence (CellTiter-Glo), 18 h; max response: stronger effect = lower value; further: on the % scale 0 is the no-effect control and ±100 the full control effect; nearly all actives have a fitted effect of over 50% in size
In short: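 Quantitative high-throughput screen: compounds were pinned onto parental HEK293 cells (2,000 per well) after a minimum 5 h settling at 37 C, incubated 18 h at 37 C, and intracellular ATP measured by luciferase luminescence.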

[26] = qHTS assay for cell viability of the p53RE-bla HCT-116 cell line (AID 743292); further: on the % scale 0 is the no-effect control and ±100 the full control effect; nearly all actives have a fitted effect of over 55% in size
In short: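 Compound-exposed HCT-116 (p53RE-bla) cells, 4,000 per well, were kept 16 h at 37 C following a 5 h preincubation. Cell number was estimated from total ATP by CellTiter-Glo luminescence read after 30 min at room temperature.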

[27] = test system: Zika virus NS2B-NS3 protease (unlinked); assay: Optimization of GU AMC qHTS for Zika virus inhibitors: Unlinked NS2B-NS3 protease assay (AID 1347151);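 further: series mostly up to about 52 µM; 0% = no-inhibitor control and -100% = no-enzyme control; nearly all actives have a fitted effect of over 80% in size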
In short: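 Percent inhibition is derived from the 15-min change in AMC fluorescence, normalized against no-inhibitor and no-enzyme controls, then fitted to a 4-parameter Hill curve. Aprotinin was the intraplate control.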

[28] = Vero cells viability qHTS for Zika virus inhibitors (AID 1347167); further: on the % scale 0 is the no-effect control and ±100 the full control effect
In short: as §1

[29] = Tertiary RLuc qRT-PCR qHTS assay for Zika virus inhibitors (AID 1347169); further: top concentration of the series differs between compounds; on the % scale 0 is the no-effect control and ±100 the full control effect; nearly all actives have a fitted effect of over 55% in size
In short: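 Orthogonal cell-based infection assay using recombinant ZIKV-RLuc (Cambodian) in Vero cells; compound added prior to virus at MOI 1-2. Incubation lasts 48-72 hrs at 37 degrees C before live-cell Renilla substrate is added and luminescence measured.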

[30] = molecular target: Nuclear receptor subfamily 1 group I member 2 (Rattus norvegicus) (UniProt Q9R1A7); assay: qHTS assay for small molecule activators of the rat pregnane X receptor (rPXR) signaling pathway (AID 651751; call rule not given here; further: 0% is about no effect); settings: rPXR reporter cells, luciferase (One-Glo), 24 h
Sequence of Nuclear receptor subfamily 1 group I member 2 (Rattus norvegicus) (Q9R1A7 whole entry, looked up): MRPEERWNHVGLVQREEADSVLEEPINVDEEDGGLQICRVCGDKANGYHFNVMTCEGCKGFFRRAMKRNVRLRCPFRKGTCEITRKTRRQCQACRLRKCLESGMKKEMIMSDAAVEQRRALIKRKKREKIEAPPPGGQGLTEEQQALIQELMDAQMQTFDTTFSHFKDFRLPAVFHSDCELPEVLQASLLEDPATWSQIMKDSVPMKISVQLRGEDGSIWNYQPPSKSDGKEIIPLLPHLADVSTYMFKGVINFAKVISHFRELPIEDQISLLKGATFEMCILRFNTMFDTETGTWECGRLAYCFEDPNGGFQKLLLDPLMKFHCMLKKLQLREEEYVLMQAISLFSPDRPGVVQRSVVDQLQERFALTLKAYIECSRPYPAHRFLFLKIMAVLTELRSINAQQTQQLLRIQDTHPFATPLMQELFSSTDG

Sequence of Peroxisome proliferator-activated receptor gamma (Homo sapiens) (P37231 whole entry, looked up): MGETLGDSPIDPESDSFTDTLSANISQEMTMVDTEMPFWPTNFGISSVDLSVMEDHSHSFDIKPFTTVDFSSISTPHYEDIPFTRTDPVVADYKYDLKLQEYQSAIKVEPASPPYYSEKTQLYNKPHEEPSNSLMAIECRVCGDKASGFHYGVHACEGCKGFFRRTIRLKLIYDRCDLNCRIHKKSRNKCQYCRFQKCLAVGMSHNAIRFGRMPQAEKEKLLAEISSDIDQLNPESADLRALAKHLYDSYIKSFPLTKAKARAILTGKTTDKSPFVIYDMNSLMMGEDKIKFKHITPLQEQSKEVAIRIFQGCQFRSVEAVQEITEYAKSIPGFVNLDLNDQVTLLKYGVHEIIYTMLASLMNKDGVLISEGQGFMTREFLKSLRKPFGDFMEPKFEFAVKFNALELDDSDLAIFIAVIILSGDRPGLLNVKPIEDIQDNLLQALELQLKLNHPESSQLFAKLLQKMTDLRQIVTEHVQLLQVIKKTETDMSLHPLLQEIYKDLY
Sequence of Vitamin D3 receptor (Homo sapiens) (P11473 whole entry, looked up): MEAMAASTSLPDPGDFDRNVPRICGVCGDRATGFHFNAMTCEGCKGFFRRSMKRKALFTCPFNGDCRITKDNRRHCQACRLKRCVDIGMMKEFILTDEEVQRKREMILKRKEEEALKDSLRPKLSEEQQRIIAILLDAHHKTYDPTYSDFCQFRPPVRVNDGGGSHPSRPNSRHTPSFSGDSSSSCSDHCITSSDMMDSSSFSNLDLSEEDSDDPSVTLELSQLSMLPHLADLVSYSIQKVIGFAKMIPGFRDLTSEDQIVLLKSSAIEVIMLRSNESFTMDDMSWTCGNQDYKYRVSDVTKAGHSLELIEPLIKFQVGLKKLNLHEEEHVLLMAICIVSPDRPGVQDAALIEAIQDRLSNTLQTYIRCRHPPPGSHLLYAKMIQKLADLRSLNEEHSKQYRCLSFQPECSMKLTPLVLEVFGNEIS
Sequence of Retinoic acid receptor RXR-alpha (Homo sapiens) (P19793 whole entry, looked up): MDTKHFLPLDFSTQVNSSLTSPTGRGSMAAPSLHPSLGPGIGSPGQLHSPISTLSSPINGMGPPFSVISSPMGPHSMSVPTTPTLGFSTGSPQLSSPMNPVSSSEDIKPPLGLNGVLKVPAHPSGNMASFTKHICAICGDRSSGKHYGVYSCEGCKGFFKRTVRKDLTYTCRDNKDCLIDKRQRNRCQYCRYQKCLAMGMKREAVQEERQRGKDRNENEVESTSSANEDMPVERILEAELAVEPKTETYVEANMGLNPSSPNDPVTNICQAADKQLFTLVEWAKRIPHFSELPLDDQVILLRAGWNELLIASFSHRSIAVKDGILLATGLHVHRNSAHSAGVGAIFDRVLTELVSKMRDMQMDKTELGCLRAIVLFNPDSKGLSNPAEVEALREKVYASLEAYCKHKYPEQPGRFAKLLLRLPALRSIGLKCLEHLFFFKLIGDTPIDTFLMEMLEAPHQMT
Sequence of Furin (Homo sapiens) (P09958 whole entry, looked up): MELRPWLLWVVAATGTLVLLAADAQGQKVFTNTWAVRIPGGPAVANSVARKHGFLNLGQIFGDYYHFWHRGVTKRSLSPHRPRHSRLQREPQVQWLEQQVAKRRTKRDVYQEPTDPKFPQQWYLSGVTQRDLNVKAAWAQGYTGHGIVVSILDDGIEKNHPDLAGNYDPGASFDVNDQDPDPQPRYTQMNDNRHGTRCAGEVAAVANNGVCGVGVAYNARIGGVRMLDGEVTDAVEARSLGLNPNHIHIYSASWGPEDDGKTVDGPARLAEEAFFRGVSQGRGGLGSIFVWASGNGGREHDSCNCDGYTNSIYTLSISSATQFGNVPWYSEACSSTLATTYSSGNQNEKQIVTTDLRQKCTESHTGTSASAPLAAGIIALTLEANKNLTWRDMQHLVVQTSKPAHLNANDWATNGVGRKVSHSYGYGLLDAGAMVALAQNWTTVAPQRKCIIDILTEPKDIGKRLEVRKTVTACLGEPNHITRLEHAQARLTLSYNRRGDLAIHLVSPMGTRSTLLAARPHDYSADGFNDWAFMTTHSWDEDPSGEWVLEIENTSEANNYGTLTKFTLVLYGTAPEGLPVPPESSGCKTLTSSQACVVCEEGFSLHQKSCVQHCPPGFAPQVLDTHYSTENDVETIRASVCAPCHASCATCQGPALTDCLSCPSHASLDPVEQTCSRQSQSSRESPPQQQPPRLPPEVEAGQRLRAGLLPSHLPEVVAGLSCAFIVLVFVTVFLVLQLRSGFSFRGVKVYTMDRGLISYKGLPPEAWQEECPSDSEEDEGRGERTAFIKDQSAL
Sequence of Estrogen receptor (Homo sapiens) (P03372 whole entry, looked up): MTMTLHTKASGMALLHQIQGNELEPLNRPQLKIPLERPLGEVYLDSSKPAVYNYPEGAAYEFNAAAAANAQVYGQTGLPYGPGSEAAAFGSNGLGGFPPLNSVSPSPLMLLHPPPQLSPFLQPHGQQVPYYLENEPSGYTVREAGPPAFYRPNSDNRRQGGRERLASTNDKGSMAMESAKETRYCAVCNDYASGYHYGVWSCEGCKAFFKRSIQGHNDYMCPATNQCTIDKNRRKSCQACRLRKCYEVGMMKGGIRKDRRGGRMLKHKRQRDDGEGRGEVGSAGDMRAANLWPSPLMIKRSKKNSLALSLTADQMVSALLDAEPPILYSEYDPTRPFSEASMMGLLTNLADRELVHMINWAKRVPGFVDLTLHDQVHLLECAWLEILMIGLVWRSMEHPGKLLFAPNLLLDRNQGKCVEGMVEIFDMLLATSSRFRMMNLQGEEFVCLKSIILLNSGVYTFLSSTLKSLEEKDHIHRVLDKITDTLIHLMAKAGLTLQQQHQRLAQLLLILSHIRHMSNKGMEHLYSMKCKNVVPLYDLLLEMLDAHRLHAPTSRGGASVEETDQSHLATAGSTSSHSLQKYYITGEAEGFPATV
Sequence of Peroxisome proliferator-activated receptor alpha (Homo sapiens) (Q07869 whole entry, looked up, the tested form may be a part): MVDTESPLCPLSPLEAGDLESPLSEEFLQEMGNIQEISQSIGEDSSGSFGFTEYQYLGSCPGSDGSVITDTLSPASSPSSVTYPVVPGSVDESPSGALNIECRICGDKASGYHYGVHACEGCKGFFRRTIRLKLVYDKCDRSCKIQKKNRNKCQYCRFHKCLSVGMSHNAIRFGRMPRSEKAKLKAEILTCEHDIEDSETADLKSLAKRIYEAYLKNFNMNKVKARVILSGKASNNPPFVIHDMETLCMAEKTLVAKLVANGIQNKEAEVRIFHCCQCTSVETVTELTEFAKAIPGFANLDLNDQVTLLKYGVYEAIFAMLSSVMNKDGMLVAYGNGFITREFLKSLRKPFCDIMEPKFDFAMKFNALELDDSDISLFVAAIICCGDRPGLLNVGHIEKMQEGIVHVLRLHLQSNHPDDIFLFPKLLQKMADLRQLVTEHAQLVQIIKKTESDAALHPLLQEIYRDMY
Sequence of Thyroid hormone receptor beta (Homo sapiens) (P10828 whole entry, looked up): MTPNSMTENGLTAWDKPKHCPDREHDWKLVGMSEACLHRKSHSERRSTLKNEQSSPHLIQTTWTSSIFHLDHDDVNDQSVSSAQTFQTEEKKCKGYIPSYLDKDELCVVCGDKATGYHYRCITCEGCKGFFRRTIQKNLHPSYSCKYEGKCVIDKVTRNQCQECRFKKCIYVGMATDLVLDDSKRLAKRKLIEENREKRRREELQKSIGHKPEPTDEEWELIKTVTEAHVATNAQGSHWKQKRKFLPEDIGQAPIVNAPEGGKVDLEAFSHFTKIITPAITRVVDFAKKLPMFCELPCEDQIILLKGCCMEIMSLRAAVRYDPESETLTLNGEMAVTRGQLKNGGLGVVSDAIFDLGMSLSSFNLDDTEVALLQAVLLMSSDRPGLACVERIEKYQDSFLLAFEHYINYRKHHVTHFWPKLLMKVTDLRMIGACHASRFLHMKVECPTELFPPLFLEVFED
Sequence of Nucleoprotein (Lymphocytic choriomeningitis virus (strain Armstrong)) (P09992 whole entry, looked up): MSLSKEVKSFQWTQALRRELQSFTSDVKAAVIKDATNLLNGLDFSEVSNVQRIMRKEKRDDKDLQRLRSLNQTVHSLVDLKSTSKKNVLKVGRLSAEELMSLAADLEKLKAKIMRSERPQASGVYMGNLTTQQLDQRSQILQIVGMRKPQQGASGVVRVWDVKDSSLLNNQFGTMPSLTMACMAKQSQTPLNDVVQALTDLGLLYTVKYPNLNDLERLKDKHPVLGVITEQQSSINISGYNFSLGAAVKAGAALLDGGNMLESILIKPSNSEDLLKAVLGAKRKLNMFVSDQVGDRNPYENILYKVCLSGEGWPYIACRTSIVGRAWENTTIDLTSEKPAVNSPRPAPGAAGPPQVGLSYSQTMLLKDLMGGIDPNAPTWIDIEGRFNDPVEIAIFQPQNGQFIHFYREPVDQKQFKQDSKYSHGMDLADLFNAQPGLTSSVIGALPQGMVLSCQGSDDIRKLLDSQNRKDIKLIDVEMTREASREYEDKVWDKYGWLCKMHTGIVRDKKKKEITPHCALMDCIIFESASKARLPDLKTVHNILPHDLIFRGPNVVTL

COC(=O)C12OCC34C(CC5C(C)=C(O)C(=O)CC5(C)C3C(O)C1O)OC(=O)C(OC(=O)C=C(C)C)C24 (stereo not drawn)
inactive: Potency [1]

CNc1ccc2oc(C[C@@H]3OC4(CC[C@@H]3C)O[C@H]([C@@H](C)C(=O)c3ccc[nH]3)[C@H](C)C[C@H]4C)nc2c1C(=O)O (stereo partly drawn)
active: Potency (Furin (Homo sapiens)) 21.5 µM | Potency [2] 19.2 µM | Potency [3] 24.1 µM | Potency [4] 9.87 µM | Potency [5] 44.7 µM | Potency [6] 26.2 µM
inactive: Potency [7]

CC(C)OC(=O)Nc1ccccc1
-6.41%: max response [17]
-15.4%: max response [14]
inactive: Potency [8] | Potency [9] | outcome [10] | Potency [11] | outcome [12] | Potency [13] | outcome [15] | Potency [16] | max response [18] -6.43% | Potency [19] | activation [20] -1.81% | activation [21] 0.27% | activation [22] 12.4% | max response [23] -0.246% | max response [24] -3.27% | max response [25] -1.53% | outcome [26] | Potency (Furin (Homo sapiens)) | outcome [27] | Potency [28] | Potency [6] | Potency [29] | max response [30] 10.9%
